These sequences were tested against T1, ETS1 (UniProt P14921) (assay: ETS1 binding intensity (PBM fluorescence) in presence of RUNX1, normalised to ETS1-only experiment (arbitrary fluorescence units); higher = stronger binding). Conditions: ETS1 concentration 1 nM; RUNX1 concentration 25 nM.
T1 sequence: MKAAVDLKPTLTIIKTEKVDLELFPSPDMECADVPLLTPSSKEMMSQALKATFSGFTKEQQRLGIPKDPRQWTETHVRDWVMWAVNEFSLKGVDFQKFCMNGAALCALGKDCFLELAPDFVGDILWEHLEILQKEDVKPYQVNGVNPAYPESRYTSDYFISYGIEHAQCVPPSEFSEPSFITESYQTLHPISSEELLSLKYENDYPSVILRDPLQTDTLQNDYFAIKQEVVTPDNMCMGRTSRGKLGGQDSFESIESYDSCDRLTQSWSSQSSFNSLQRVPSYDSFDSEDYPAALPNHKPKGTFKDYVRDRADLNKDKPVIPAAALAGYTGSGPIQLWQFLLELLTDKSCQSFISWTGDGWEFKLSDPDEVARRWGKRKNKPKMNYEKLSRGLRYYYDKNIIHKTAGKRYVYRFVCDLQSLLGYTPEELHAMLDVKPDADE
Description: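 Cooperative genomic-context PBM: 36-bp genomic probes with neighbouring ETS1 and RUNX1 sites, double-stranded on Agilent 4x180k arrays. Full-length recombinant human ETS1 (1 nM) was incubated alone or with RUNX1 (25 nM) and detected with anti-ETS1 antibody plus Alexa488 secondary. Value is the median fluorescence intensity over 4 replicate spots; the ETS1+RUNX1 data were normalised to the ETS1-only data using probes without RUNX1 sites. The 36-bp variable region sits on the array probe with constant linker/primer flanks that are not printed.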

Going from CCGTGGAAGGAAACGCTGCCAACCGCAACAGAAATG to CGGGGACCACTGTCAGGATGTGGTCACTGGAGTCAC, the ETS1 binding intensity rises from 2770 to 8350.

Going from GGGTGCTTCCTATAAACAATGACTCATTACCGCACT to GTCCTCCAGGAAGCCCGCGCTAACCACCGTGCCTTT, the ETS1 binding intensity rises from 474 to 688.

Compared with GTCTTACTTCCTGTCCCCGCCCACCGCGACTGTCTT, CAGGCAGGATGTTGACTCAGCTGCCAAGTGGTTTTG is lower in ETS1 binding intensity: 3520 for the first, 1760 for the second.

Compared with GCAGGACTCCAGGAAGCCCGCGCAGCCGCAAAAAGC, CCAGGGCCGGAAGTGCTGGTGGTGGTTTCCATCATG is higher in ETS1 binding intensity: 1350 for the first, 13900 for the second.

Going from GGAGCAGGAAGCGTCGCCGGGGGGCCCACAAGGGTA to GAGCGCCCACTTCCTGTTTACCACCCAGCCTCTTCG, the ETS1 binding intensity rises from 614 to 5330.

Compared with GCTGAGGCCGGAAGAGGGTGGGGCCGCGGTGGCTAG, ACCATCCTGTAGTCTGTTAAGTGAGCAACCGCATTA is lower in ETS1 binding intensity: 3070 for the first, 948 for the second.

Compared with CCCCGCGGAACTCTGGCACAGTCAGCTGACCGCAGA, CGGGGGCCAGGCTTCCTGTGGTGGGAGCGGCAGGCC is lower in ETS1 binding intensity: 2000 for the first, 477 for the second.

Compared with ACCAACCGGAAGTGATCGTGTTGTGGCCGAAGGAGG, TTAAGGAGCTTCCGGGGCCGCGGGTAGAGGCGGGTG is lower in ETS1 binding intensity: 18100 for the first, 741 for the second.

Going from TCCAGCCGGACGCGATGCCTGGAGGCTGCGGGCGCC to GCTCTGCAGGATGTGGCTGTGACCGCAGTGAGGAGC, the ETS1 binding intensity rises from 597 to 11800.

First: GAACCCCAAGTTCCGGCTGGCACTGCGGCGGAGCCT
Second: CTGCCTTTCCTGCTAGGGTACAAACCACAGCCTTAG
The ETS1 binding intensity of the first is lower: 299 for the first, 774 for the second.

Compared with GACGCATAAACAGGAAGGCCTGCGGGAGGGCCCGCC, AAGCTTCCTGGCCCTTTAAAAATGGCGGTTCCGCAC is lower in ETS1 binding intensity: 948 for the first, 714 for the second.

Compared with GACGGGATGTAGGTTTTCAGCCGTGGCCACAGGAGA, ACTTACTTCCCGACGTCACAGCCACCGAAACCACAG is lower in ETS1 binding intensity: 559 for the first, 464 for the second.

First: CAACAAGAGGAAATCAGAAACACTGAAGCCACAGCT
Second: GGCCCAGGAAAGAGGCAGGGGTGCGGTTTCCCTCCG
The ETS1 binding intensity of the first is lower: 463 for the first, 761 for the second.

Going from TCCCGGCGTTCTTCCGCTGGCTCAGCCGCAAGTACC to GCTACGGGTTCCCCGGATGGAGCCGCAGTCCGGCCG, the ETS1 binding intensity falls from 822 to 715.

Compared with ACAAGGACTTCCGCCTCCCTGCGGTCCCTCCCCTAC, CCTGCTGCTTCCGCCCGGAGTTGTTGTGGGCTCCAG is lower in ETS1 binding intensity: 1380 for the first, 661 for the second.

Compared with GGGCTATTGTTTCCTCCCCCATGTGACCACAGCCTC, TCCAGTGCCGCCGCCGGAAAACCGCAGCGGCGGCGG is higher in ETS1 binding intensity: 776 for the first, 4530 for the second.

Compared with CAAGCCACTTCCTTTCTTGCTCCCACAACCTGTGTT, AAACAGGAAATCACAGCAGCGTTGCGGAGTGGAGCA is higher in ETS1 binding intensity: 471 for the first, 1110 for the second.

Compared with AAACCCCAAACAGGAAGTGGTAAAGCAACCTGCATC, CTCAGAGGCACCAAGGGAAGTGGTTAAAACAGAAAG is lower in ETS1 binding intensity: 16400 for the first, 1790 for the second.

First: AGGCTTCCTGTTTTATCTCGTGTGTGTGGTGCACCA
Second: ACACCGCTCAGGAAGACAAAGCCACACCTCACACCA
The ETS1 binding intensity of the first is higher: 565 for the first, 358 for the second.

First: AACTAGAGCGTCATTTCCTGTGGGTACAAGTCCAGT
Second: CTTTGCTGCCGCCTTCCTGTGCGGGGCCGTGGCGGC
The ETS1 binding intensity of the first is higher: 2400 for the first, 389 for the second.
